Laboratory results published in PubChem BioAssay (NCI).
This is part of a sample that, as a whole, favours compounds with a hit. Of some 83,000 tested, about 20% had one in any assay.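 The test compound was applied at a single concentration to cells in 96-well plates for 48 hours, and percent growth was recorded.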 A number with no mark means an inactive call. Rule for the calls: active = growth percent below 10; inactive = the rest.

tested on: HL-60(TB) leukemia; assay: NCI-60 one-dose screen, 48 h (100 = growth as untreated, 0 = no growth, -100 = all killed); details: 10 µM unless noted

Point of comparison: `Cc1[nH]n(-c2cccc(Cl)c2)c(=O)c1/C=C1\C=c2ccccc2=CC1=O`, growth 104%. Against it:
- Cc1ccc(Nc2ncnc3c2sc2ncccc23)cc1 — lower, 71.2%
- Cc1cn(-c2cc(NC(=O)c3ccc(C)c(Nc4nccc(-c5cnccn5)n4)c3)cc(C(F)(F)F)c2)cn1 — lower, 33.4%
